Among the data in PubChem BioAssay (NCATS) are Potency, max response and activation values, retold here.

SMILES strings stand for the structures. Where “and” joins values, the source holds several entries; their conditions need not be identical. Equal values may be shown once. Records with an inconclusive call do not appear. Calls of active or inactive are those of the source. Unless noted, calls come from the whole dose curve; as a rule, active = well fitted curve in the direction sought with a large enough effect; inconclusive = small, poorly fitted or top-dose-only effect, or another doubt; inactive = no such curve, though single readings can be large; an effect the other way counts as inactive or inconclusive.

Experiment [1] can be described thus: Cell Viability - HepG2 (AID 433; calls by dose curve;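 note: potency is the fitted concentration of half-maximal effect; cells exposed to compound for 40 hours; potency for ATP loss meaning cytotoxicity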). Particulars: qHTS. The gist of the method:
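Read-out is luciferase-based quantitation of cellular ATP as a measure of viable HepG2 cells after 40 h treatment at 37 °C. Signal decrease is scaled between DMSO-only and 100 uM tamoxifen controls, with AC50 fitted by the Hill equation.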
Background: Quantitative high-throughput screening tests each substance at several concentrations.

Experiment [2] in a line: Cell Viability - Mesenchymal (AID 546).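 Note: cells exposed to compound for 40 hours before reading.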 The settings on record: mesenchymal cells viability, qHTS; activity change, negative = cytotoxicity: at 91.7 µM (top of the series). Put shortly: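 In this qHTS cytotoxicity format, glomerulus-derived human mesenchymal kidney cells received compound for 40 hr, then luciferase-based ATP quantitation. Concentration-response data were fitted with the Hill equation.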

The nature of experiment [3]: Cellular Toxicity (caspase-3) Jurkat (AID 655).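 Note: cells exposed to compound for 16 h at 37 °C before reading.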 The settings on record: Jurkat caspase-3 activation, luminescence; caspase-3 activation: at 92.2 µM (top of the series), DMSO = 0%, tamoxifen = 100%. The gist of the method: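 5000 Jurkat cells/well; compound 16 hr, 37 °C; Caspase-Glo 3/7 added, 20 min RT; luminescence read. Norm: DMSO = 0%, tamoxifen 100 uM = 100%. AC50, Hill model.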

Experiment [4] in a line: Cell Viability - LYMP1-002 - Assay at 16 hr (AID 948).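 Note: 0% = DMSO alone and full effect = 92 µM tetraoctylammonium bromide.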 Particulars: LYMP1-002 lymphoblastoid cell viability; series mostly up to 92.2 µM. The gist of the method:
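Seed 2500 LYMP1-002 cells per well in complete medium and hold 5 hr at 37 C. Add compound across a concentration series and incubate 16 hr at 37 C. Add CellTiter-Glo, wait 30 min at room temperature, read luminescence.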

A short description of experiment [5]: Cell Viability - LYMP2-003 (AID 965).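 Note: cells exposed to compounds for 24 h before reading; 0% = DMSO only and full effect = 92 µM tetraoctylammonium bromide; nearly all actives have a fitted effect of over 50% in size.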 The settings on record: LYMP2-003 lymphoblastoid cell viability; series mostly up to 92.2 µM. The gist of the method:
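Seed 2500 lymphoblastoid cells/well; incubate 5 hr, 37 C; add compounds; incubate 24 hr, 37 C; add CellTiter-Glo, 30 min RT; read luminescence. AC50 from Hill fit.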

Experiment [6] in a line: Cell Viability - LYMP2-011 (AID 969).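 Note: 0% = DMSO only and full inhibition = 92 µM tetraoctylammonium bromide; nearly all actives have a fitted effect of over 60% in size.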 Particulars: LYMP2-011 lymphoblastoid cells viability; series mostly up to 92.2 µM. Put shortly:
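Cytotoxicity qHTS with ATP content as read-out: lymphoblastoid cells (2500/well) exposed to compound for 24 h at 37 C, then luciferase luminescence measured. Concentration-response data fitted with the standard Hill equation to give AC50.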

Experiment [7] can be described thus: Cell Viability - LYMP2-013 (AID 970).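 Note: 0% = DMSO only and full inhibition = tetraoctylammonium bromide control; nearly all actives have a fitted effect of over 55% in size.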 Particulars: LYMP2-013 lymphoblastoid cells viability; series mostly up to 92.2 µM. The gist of the method:
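qHTS cytotoxicity: ATP-dependent luminescence (CellTiter-Glo, 30 min room temperature) read after 24 h compound exposure at 37 C of 2500 LYMP2-013 lymphoblastoid cells per well. Concentration-response fitted with Hill equation to give AC50.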

Experiment [8] is described as follows: Cell Viability - LYMP2-021 (AID 974). Note: % is set by controls: 0 for no effect and ±100 for the full control effect; nearly all actives have a fitted effect of over 55% in size. The settings on record: LYMP2-021 lymphoblastoid cells viability; series mostly up to 92.2 µM. The gist of the method:
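AC50 values come from Hill-equation fits to CellTiter-Glo luminescence (ATP content), read after 24 hour compound exposure at 37 C of 2500 LYMP2-021 lymphoblastoid cells/well; tetraoctylammonium bromide as positive control.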

Experiment [9] in a line: Cell Viability - LYMP2-002 (AID 977).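 Note: plate controls were DMSO only for no effect and 92 µM tetraoctylammonium bromide for full effect.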 Particulars: LYMP2-002 lymphoblastoid cell viability, qHTS; series mostly up to 92.2 µM. The gist of the method:
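In this qHTS viability screen, 2500 human lymphoblastoid cells per well receive compound for 24 hr at 37 C, and luciferase-based ATP luminescence gives the viability signal. Tetraoctylammonium bromide serves as positive control.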

Experiment [10] is described as follows: Cell Viability - LYMP2-008 (AID 980). Note: % is set by controls: 0 for no effect and ±100 for the full control effect; nearly all actives have a fitted effect of over 60% in size. Particulars: LYMP2-008 lymphoblastoid cell viability, qHTS; series mostly up to 92.2 µM. The gist of the method: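 Cytotoxicity determined from ATP-dependent luciferase luminescence (CellTiter-Glo) following 24 h compound exposure of human lymphoblastoid LYMP2-008 cells at 37 C. Concentration-response data fitted to the Hill equation to give AC50.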

Experiment [11] is described as follows: Cell Viability - LYMP2-012 (AID 982).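 Note: cellular ATP by luciferase luminescence where a drop means cytotoxicity; cells exposed to compound for one day before reading; 0% = DMSO only and full loss = 92 µM tetraoctylammonium bromide; nearly all actives have a fitted effect of over 55% in size.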 Particulars: LYMP2-012 lymphoblastoid cell viability qHTS; series mostly up to 92.2 µM.
The nature of experiment [12]: Cell Viability - LYMP2-014 (AID 983).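 Note: plate controls were DMSO only for no effect and 92 µM tetraoctylammonium bromide for full effect; nearly all actives have a fitted effect of over 50% in size.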 The settings on record: LYMP2-014 lymphoblastoid cells, viability qHTS; series mostly up to 92.2 µM. Put shortly: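 Intracellular ATP loss, read by luciferase luminescence, measures acute cytotoxicity after 24 h compound exposure of lymphoblastoid LYMP2-014 cells (2500/well, 37 C). Concentration-response data fitted to the Hill equation for AC50.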

The nature of experiment [13]: Cell Viability - LYMP2-016 (AID 984). Note: % is set by controls: 0 for no effect and ±100 for the full control effect; nearly all actives have a fitted effect of over 55% in size. The settings on record: LYMP2-016 lymphoblastoid cell viability, qHTS; series mostly up to 92.2 µM. Put shortly: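 Cells were seeded at 2500 per well and rested 5 hr before a 24 hr compound exposure at 37 C. Viability was then gauged as cellular ATP by luciferase luminescence, with AC50 values fitted to the Hill equation.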
A short description of experiment [14]: Cell Viability - LYMP2-020 (AID 986). The settings on record: series mostly up to 92.2 µM. Put shortly:
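Cytotoxicity in qHTS format: luminescent ATP readout from CellTiter-Glo after 24 h compound exposure at 37 C in complete medium. LYMP2-020 lymphoblastoid cells were seeded at 2500/well; concentration-response data fitted to the Hill equation for AC50.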

A short description of experiment [15]: Cell Viability - LYMP2-024 (AID 988).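 Note: plate controls were DMSO only for no effect and 92 µM tetraoctylammonium bromide for full effect; nearly all actives have a fitted effect of over 60% in size.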 Particulars: LYMP2-024 lymphoblastoid cell viability; series mostly up to 92.2 µM. Put shortly: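 Cytotoxicity was taken as a decrease in ATP (CellTiter-Glo luminescence) after 24 hr compound exposure at 37 C of LYMP2-024 lymphoblastoid cells, 2500 cells/well. Concentration-response data were fitted to the Hill equation to give AC50.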

Experiment [16] is described as follows: Cell Viability - LYMP2-026 (AID 989). Note: % is set by controls: 0 for no effect and ±100 for the full control effect; nearly all actives have a fitted effect of over 50% in size. The settings on record: LYMP2-026 lymphoblastoid cell viability, qHTS; series mostly up to 92.2 µM. Put shortly: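 Cytotoxicity read as ATP-dependent luminescence (CellTiter-Glo, 30 min room temperature) after 24 h compound treatment at 37 C. LYMP2-026 lymphoblastoid line seeded at 2500 cells/well; AC50 derived by standard Hill equation.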

The nature of experiment [17]: Cell Viability - LYMP1-002 - Assay at 40 hr (AID 994).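 Note: 0% = DMSO only and full inhibition = 92 µM tetraoctylammonium bromide; nearly all actives have a fitted effect of over 60% in size.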 Particulars: LYMP1-002 lymphoblastoid cell viability; series mostly up to 92.2 µM. The gist of the method: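 Cytotoxicity was read as loss of cellular ATP (CellTiter-Glo luminescence) after 40 hr compound exposure at 37 C of 2500 LYMP1-002 lymphoblastoid cells per well. Concentration-response data were fitted with the standard Hill equation to give AC50.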

Experiment [18] is described as follows: qHTS assay for small molecule antagonists of retinoid X receptor alpha signaling (AID 588546; active = well fitted inhibition curve with a large enough effect in the signal ratio, with a control signal flat, not every such curve was filed as active; the % refers to the signal ratio;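 note: cells stimulated with 9-cis-retinoic acid as agonist; % is set by controls: 0 for no effect and ±100 for the full control effect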). Particulars: HEK293T RXRa-UAS-bla, beta-lactamase ratio, antagonist mode; measured here: W530 green channel, cytotoxicity proxy. The gist of the method: (§1)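 Beta-lactamase reporter inhibition, read as CCF4 fluorescence ratio (ex 405, em 460/530 nm) after 2 h at RT. HEK293T UAS-bla cells, 2500/well, were stimulated with 9-cis-RA at 500 or 100 nM final alongside test compound for 18 h at 37 C.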

Experiment [19] concerns the target Retinoic acid receptor RXR-alpha (Homo sapiens) (UniProt P19793). The description is as above. The settings on record: HEK293T RXRa-UAS-bla, beta-lactamase ratio, antagonist mode. Put shortly:
as §1

Experiment [20] is described as follows: qHTS assay for environmental chemicals that activate the Aryl hydrocarbon Receptor (AhR) signaling pathway (AID 651777). Note: % of control where 0% means no effect; nearly all actives have a fitted effect of over 15% in size. Particulars: 1A2-DRE human hepatoma cells, luciferase, 24 h; activation: stronger effect = higher value. Put shortly: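 Measured luciferase activity, read 30 min after One-Glo addition at room temperature, from human hepatoma cells bearing a dioxin response element–CYP1A2 promoter reporter and exposed to compound for 24 hr at 37 C.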

Sequence of Retinoic acid receptor RXR-alpha (Homo sapiens) (P19793 whole entry, looked up): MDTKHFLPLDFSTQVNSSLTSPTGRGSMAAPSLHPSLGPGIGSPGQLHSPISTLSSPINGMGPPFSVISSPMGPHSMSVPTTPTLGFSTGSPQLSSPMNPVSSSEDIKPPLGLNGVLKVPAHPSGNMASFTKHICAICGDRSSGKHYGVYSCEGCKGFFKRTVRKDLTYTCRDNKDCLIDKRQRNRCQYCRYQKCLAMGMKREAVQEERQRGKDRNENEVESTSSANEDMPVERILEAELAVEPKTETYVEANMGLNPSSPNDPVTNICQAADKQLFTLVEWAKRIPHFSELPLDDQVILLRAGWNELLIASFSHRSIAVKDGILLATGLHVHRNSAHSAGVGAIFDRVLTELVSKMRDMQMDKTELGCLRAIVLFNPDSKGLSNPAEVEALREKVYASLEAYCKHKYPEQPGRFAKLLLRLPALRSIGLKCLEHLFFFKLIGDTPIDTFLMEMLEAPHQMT

As to `CC(C)COC(=O)COc1cc(Cl)c(Cl)cc1Cl`, the Potency in experiment [1] was > 92 µM (inactive). Moreover, the Potency result in experiment [2], in experiment [3], in experiment [4], in experiment [5], in experiment [6] and in experiment [7] was “inactive” each time. Besides, the Potency entry in experiment [8], in [9], in experiment [10], in [11], in [12] and in experiment [13] was “inactive” each time. Besides, the Potency result in experiment [14], in experiment [15], in [16] and in [17] was “inactive” each time. The max response in experiment [18] was -2.2%; in [19] it was 8.47% (inactive). In addition, the activation in [20] was 1.79% (inactive).

As for `CCCCNCC`, the Potency in [1] was > 92 µM (inactive). The Potency entry in experiment [2], in experiment [3], in experiment [4], in experiment [5], in experiment [6] and in experiment [7] was “inactive” each time. The Potency entry in experiment [8], in experiment [9], in experiment [10], in experiment [11], in [12] and in experiment [13] was “inactive” throughout. The Potency entry in [14], in experiment [15], in experiment [16] and in experiment [17] was “inactive” throughout. For the same molecule, the max response in [18] is -20.9%; in [19], 4.6% (inactive). Also, in experiment [20], the activation was -0.56% (inactive).

With `CC(=O)c1ccc(Cl)c(Cl)c1Cl`, the Potency in experiment [1] was > 92 µM (inactive). The Potency entry in experiment [2], in experiment [3], in [4], in experiment [5], in experiment [6] and in experiment [7] was “inactive” throughout. The Potency entry in experiment [8], in [9], in experiment [10], in experiment [11], in [12] and in experiment [13] was “inactive” each time. Moreover, the Potency result in [14], in experiment [15], in experiment [16] and in [17] was “inactive” each time. The max response in experiment [18] is -2.76%; in experiment [19] it was 5.75% (inactive). For the same molecule, the activation in [20] is -0.636% (inactive).

For `Nc1cc([N+](=O)[O-])ccc1O`, in experiment [1], the Potency was > 92 µM (inactive). The Potency result in experiment [2], in experiment [3], in experiment [4], in [5], in experiment [6] and in experiment [7] was “inactive” in each case. The Potency entry in experiment [8], in [9], in [10], in [11], in [12] and in experiment [13] was “inactive” throughout. Besides, the Potency entry in experiment [14], in experiment [15], in [16] and in experiment [17] was “inactive” throughout. The max response is -1.99% and 10.2% in experiment [18]; 2.5% (inactive) and -26.6% (inactive) in [19]. The activation in experiment [20] is 12.6% (inactive) and 2.53% (inactive).

In the case of `CCCCC(CC)COC(=O)COc1ccc(Cl)cc1Cl` (stereo not given), the Potency in [1] was > 92 µM (inactive). Further, the Potency entry in [2], in [3], in experiment [4], in [5], in experiment [6] and in experiment [7] was “inactive” throughout. The Potency result in experiment [8], in experiment [9], in experiment [10], in experiment [11], in [12] and in experiment [13] was “inactive” each time. For the same molecule, the Potency result in experiment [14], in [15], in experiment [16] and in experiment [17] was “inactive” each time. Moreover, the max response was 0.541% and -5.28% in experiment [18]; 18.5% (inactive) and 4.05% (inactive) in experiment [19]. Also, in experiment [20], the activation was 0.535% (inactive) and 1.47% (inactive).

As to `Oc1ccc2c(c1)OCO2`, the Potency in [1] was > 92 µM (inactive). Besides, the Potency result in experiment [2], in experiment [3], in [4], in [5], in [6] and in experiment [7] was “inactive” each time. Further, the Potency result in [8], in [9], in experiment [10], in experiment [11], in experiment [12] and in [13] was “inactive” in each case. Moreover, the Potency result in experiment [14], in experiment [15], in [16] and in experiment [17] was “inactive” throughout. For the same molecule, the max response is 5.56% in experiment [18] and 10.9% (inactive) in [19]. Besides, the activation in experiment [20] is -0.0594% (inactive).

Consider `CCOC(=O)C1OC1c1ccccc1` (stereo not given), for which, in [1], the Potency is > 92 µM (inactive). Besides, the Potency result in experiment [2], in [3], in [4], in [5], in experiment [6] and in experiment [7] was “inactive” throughout. The Potency result in [8], in experiment [9], in experiment [10], in [11], in [12] and in experiment [13] was “inactive” in each case. Moreover, the Potency entry in [14], in [15], in [16] and in experiment [17] was “inactive” throughout. Besides, the max response in [18] was -0.854%; in [19], 9.69% (inactive). Also, the activation in [20] is -0.0092% (inactive).
